# Laboratory results taken from ChEMBL document CHEMBL5724796, “Tm Shift (DSF) assay results for EUbOPEN Chemogenomics Library” (2024).
# Several values for one entry are separate records, joined by “and”; a condition that tells them apart may be missing. Equal values may be shown once.
# Tests used:
# Details in all cases: Compound concentration 20.0 uM
# [1] = target: Tyrosine-protein kinase ABL1 (Homo sapiens) (UniProt P00519)
# [2] = target: Bromodomain-containing protein 4 (Homo sapiens) (UniProt O60885)
# [3] = target: Cyclin-dependent kinase 2 (Homo sapiens) (UniProt P24941)
# [4] = target: Casein kinase I isoform delta (Homo sapiens) (UniProt P48730)
# Sequence of Casein kinase I isoform delta (Homo sapiens) (P48730 whole entry, looked up, canonical isoform): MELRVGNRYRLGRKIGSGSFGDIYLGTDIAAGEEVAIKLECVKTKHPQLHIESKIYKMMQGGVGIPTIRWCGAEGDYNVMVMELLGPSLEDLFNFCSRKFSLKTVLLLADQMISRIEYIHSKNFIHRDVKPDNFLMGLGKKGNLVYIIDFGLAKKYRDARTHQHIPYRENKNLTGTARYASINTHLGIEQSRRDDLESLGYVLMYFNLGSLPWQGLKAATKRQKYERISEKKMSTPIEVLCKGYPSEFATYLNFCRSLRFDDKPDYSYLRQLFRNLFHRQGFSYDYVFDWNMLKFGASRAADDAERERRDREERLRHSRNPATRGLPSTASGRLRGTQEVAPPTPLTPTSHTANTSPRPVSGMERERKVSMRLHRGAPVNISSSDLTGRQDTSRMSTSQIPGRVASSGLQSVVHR
# [5] = target: Glycogen synthase kinase-3 beta (Homo sapiens) (UniProt P49841)
# Sequence of Glycogen synthase kinase-3 beta (Homo sapiens) (P49841 whole entry, looked up): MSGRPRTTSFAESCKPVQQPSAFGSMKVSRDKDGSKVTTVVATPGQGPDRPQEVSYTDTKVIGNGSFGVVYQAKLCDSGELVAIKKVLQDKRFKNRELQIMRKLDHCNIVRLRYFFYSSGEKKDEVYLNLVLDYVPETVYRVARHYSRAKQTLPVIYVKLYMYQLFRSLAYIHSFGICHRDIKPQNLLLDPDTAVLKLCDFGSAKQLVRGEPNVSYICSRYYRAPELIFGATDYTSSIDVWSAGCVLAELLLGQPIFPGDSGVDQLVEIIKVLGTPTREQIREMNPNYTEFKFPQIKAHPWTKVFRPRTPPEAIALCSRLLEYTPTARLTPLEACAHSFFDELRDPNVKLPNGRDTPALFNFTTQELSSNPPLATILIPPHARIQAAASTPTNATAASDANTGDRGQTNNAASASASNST
# [6] = target: Mitogen-activated protein kinase 1 (Homo sapiens) (UniProt P28482)
# Sequence of Mitogen-activated protein kinase 1 (Homo sapiens) (P28482 whole entry): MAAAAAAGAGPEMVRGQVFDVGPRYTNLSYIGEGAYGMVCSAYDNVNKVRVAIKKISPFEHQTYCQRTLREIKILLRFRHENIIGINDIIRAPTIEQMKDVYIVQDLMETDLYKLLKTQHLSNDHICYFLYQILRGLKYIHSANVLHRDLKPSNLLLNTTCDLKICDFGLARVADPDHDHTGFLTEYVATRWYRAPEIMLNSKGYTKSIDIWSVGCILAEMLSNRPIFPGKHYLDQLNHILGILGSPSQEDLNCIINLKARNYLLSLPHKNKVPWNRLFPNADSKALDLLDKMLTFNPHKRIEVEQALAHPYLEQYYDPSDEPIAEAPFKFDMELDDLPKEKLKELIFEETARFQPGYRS
# [7] = target: T1, Aurora kinase A (Homo sapiens) (UniProt O14965)
# T1 sequence (whole entry): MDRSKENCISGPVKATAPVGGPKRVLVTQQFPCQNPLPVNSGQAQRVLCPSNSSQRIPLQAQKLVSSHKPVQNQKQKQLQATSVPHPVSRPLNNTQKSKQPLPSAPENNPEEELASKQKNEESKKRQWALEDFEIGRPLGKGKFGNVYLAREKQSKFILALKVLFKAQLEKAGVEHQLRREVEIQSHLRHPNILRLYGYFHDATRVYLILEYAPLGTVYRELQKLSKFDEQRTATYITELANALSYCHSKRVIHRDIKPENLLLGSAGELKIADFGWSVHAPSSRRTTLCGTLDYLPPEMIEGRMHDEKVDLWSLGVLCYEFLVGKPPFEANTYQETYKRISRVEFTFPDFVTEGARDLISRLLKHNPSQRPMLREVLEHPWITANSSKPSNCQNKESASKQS
# [8] = target: T2, Transcription intermediary factor 1-alpha (Homo sapiens) (UniProt O15164)
# T2 sequence (whole entry): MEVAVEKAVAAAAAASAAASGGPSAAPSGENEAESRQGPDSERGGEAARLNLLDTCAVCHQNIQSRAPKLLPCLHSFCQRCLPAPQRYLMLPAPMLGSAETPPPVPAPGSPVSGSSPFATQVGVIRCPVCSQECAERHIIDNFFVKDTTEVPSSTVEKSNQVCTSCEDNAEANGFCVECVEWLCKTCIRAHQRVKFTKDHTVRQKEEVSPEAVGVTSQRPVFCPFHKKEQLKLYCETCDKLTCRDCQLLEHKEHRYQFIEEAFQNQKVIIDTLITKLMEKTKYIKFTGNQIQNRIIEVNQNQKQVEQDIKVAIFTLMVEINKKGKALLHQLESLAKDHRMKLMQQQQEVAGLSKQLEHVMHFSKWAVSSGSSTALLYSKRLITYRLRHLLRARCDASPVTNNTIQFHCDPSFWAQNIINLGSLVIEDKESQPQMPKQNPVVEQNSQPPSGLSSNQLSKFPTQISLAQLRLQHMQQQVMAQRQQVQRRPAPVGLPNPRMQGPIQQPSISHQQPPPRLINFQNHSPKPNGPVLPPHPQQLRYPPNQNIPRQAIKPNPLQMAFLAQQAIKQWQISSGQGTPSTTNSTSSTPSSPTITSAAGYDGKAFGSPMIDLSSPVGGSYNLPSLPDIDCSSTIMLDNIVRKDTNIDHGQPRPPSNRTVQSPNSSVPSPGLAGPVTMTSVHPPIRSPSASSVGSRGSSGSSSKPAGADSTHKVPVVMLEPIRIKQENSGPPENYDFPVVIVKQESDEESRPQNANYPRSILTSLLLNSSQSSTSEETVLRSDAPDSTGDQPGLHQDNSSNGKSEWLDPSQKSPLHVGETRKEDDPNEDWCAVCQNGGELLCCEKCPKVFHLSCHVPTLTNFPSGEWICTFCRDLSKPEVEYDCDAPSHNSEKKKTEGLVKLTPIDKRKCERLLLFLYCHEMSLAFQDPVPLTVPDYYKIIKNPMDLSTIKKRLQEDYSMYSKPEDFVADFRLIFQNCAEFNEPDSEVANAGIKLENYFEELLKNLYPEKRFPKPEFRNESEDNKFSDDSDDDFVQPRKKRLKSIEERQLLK
# Sequence of Tyrosine-protein kinase ABL1 (Homo sapiens) (P00519 whole entry): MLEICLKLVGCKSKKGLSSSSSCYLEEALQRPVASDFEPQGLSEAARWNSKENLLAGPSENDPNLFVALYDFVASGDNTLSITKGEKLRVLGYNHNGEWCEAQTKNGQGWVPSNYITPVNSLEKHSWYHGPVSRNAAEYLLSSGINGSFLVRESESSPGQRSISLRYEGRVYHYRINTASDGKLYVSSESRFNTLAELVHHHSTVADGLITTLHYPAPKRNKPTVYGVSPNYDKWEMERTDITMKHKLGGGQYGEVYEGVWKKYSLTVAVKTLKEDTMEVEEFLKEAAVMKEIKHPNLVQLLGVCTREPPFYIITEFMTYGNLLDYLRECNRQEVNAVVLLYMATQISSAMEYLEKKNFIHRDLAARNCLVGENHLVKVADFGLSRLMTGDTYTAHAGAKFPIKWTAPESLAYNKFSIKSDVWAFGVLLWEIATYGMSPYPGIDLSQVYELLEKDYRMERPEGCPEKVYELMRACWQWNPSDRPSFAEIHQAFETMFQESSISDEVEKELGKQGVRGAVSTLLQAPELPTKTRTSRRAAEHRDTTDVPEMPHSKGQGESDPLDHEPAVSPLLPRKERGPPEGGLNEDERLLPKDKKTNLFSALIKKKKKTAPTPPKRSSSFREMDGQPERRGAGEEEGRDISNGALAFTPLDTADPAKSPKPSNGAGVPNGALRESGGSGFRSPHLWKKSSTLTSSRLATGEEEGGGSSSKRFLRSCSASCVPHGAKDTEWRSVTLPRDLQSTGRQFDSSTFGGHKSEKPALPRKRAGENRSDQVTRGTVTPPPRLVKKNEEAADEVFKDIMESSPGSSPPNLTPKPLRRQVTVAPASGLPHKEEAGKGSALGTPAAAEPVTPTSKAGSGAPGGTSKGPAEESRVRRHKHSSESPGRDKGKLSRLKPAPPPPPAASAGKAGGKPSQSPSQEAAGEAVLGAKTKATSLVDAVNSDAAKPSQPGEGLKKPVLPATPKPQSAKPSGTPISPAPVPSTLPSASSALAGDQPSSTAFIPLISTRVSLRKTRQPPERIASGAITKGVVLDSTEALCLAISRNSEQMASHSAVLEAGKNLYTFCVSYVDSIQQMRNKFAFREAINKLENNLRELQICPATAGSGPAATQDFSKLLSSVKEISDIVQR
Compound,ΔTm [1],ΔTm [2],ΔTm [3],ΔTm [4],ΔTm [5],ΔTm [6],ΔTm [7],ΔTm [8]
Cc1c(Nc2ccc(S(=O)(=O)N3CCN(C)CC3)cc2F)nc2ccc(-c3cnn(C4CC4)c3)cn2c1=O,0.73 °C,-2.59 °C,0.26 °C,-0.28 °C,0.08 °C,0.06 °C,-1.87 °C,-1.92 °C
O=C(NO)c1cnc(NC2(c3ccccc3)CC2)nc1,-0.47 °C,-1.48 °C,0.47 °C,0.23 °C,-0.05 °C,-0.3 °C,-0.41 °C,-1.75 °C
O=C(C1CC1)N1CC[C@@H](Cc2n[nH]c(=O)n2-c2ccc(-c3ccc4occc4c3)cc2)C1,0.72 °C and 0.71 °C,-1.91 °C and -3.51 °C,-0.31 °C and -0.16 °C,0.35 °C and -0.18 °C,-0.54 °C and 0.29 °C,0.34 °C and 0.05 °C,-4.5 °C and -1.89 °C,-1.14 °C and -0.89 °C
O=C(N1CCCCC1c1ccccc1)n1cc(-c2ccc(-c3cccc(CO)c3)cc2)nn1 (configuration not stated),-2.74 °C,-2.31 °C,-2.39 °C,-10.5 °C,-1.86 °C,-9.96 °C,-5.38 °C,2.17 °C
CC(C)C[C@@H](C=O)NC(=O)[C@@H](NS(=O)(=O)c1ccc(F)cc1)C(C)C,-0.01 °C,-1.83 °C,-0.11 °C,0.22 °C,-0.13 °C,0.01 °C,-1.2 °C,-1.15 °C
CN1C[C@@H]2[C@H](C1)[C@H]2CN(Cc1ccc(F)c(Cl)c1)C(=O)c1cn(C)cn1,0.53 °C,-2.2 °C,0.3 °C,-0.21 °C,0.04 °C,0.19 °C,-1.34 °C,-1.48 °C
CC(C)(C)NS(=O)(=O)c1ccc(NC(=O)[C@H](Cc2ccccc2)NC(=O)c2ccc(F)cc2)cc1,2.48 °C,-1.97 °C,0.06 °C,0.21 °C,2.59 °C,-3.67 °C,-0.32 °C,-0.1 °C
Cc1ncsc1-c1ccc(CNC(=O)[C@@H]2C[C@@H](O)CN2C(=O)[C@@H](NC(=O)COCCOCCOCCNC(=O)C[C@@H]2N=C(c3ccc(Cl)cc3)c3c(sc(C)c3C)-n3c(C)nnc32)C(C)(C)C)cc1,0.3 °C,10 °C,-1.76 °C,0.94 °C,0 °C,0 °C,0 °C,0 °C
O=c1c2nnc(C3CCOCC3)n2cc(Br)n1CC1CCCC1,0.74 °C,-2.93 °C,0.35 °C,-0.32 °C,-0.29 °C,0.23 °C,-1.77 °C,-0.67 °C
Cc1cc(C)c(-c2[nH]nc(C)c2C)cc1C(=O)N1CC(c2ccc(C#N)cc2)C1,1.06 °C,-3.66 °C,-0.16 °C,-0.21 °C,-0.42 °C,0.26 °C,-2.18 °C,-0.05 °C
C[C@]1(c2nc3c(C(N)=O)cccc3[nH]2)CCCN1,0.02 °C,-2.57 °C,-0.1 °C,0.16 °C,-0.63 °C,-0.01 °C,-1.66 °C,1.28 °C
CC(C)[C@@H]1NC(=O)[C@H](Cc2ccc(O)cc2)NC(=O)[C@@H](CC(=O)O)NC(=O)S[C@@H](C(=O)O)NC(=O)[C@H]([C@H](C)O)NC(=O)[C@H](Cc2ccc(O)cc2)NC(=O)[C@H](Cc2c[nH]c3ccccc23)NC(=O)[C@H](CCCNC(=N)N)NC(=O)[C@H](Cc2c[nH]c3ccccc23)NC(=O)[C@H](C)NC(=O)[C@H](CO)NC(=O)[C@H](CCCNC(=N)N)NC(=O)[C@H]([C@H](C)O)NC(=O)[C@H](CC(N)=O)NC(=O)[C@H](Cc2ccc(O)cc2)NC1=O,0.39 °C,-2.6 °C,0.11 °C,-0.3 °C,-0.36 °C,0.08 °C,-2.45 °C,-0.7 °C
Cc1n[nH]c(C)c1Cc1sc2c(c1C(=O)N1C[C@H](O)CO1)c(=O)n(C)c(=O)n2CC(C)C,0.44 °C,-2.67 °C,0.95 °C,-0.14 °C,-0.85 °C,0.11 °C,-1.57 °C,0.69 °C
CC(C)Nc1cc(-c2c[nH]c(C(=O)N[C@H](CO)c3cccc(Cl)c3)c2)c(Cl)cn1,1.43 °C,6.89 °C,8.63 °C,0.57 °C,14.2 °C,-1.26 °C,13.7 °C,0.98 °C
CCn1nc(C2CC2)cc1Nc1nc(C(=O)NC)nc2[nH]c3cc(-c4c(C)noc4C)c(OC)cc3c12,0.56 °C,8.71 °C,-0.11 °C,-0.18 °C,-1.43 °C,0.23 °C,-2.42 °C,0 °C
CNC(=O)O[C@H]1COc2ccc(N3CCN(C4COC4)CC3)cc2[C@@H]1NC(=O)c1ccc(F)cc1,0.28 °C,-1.16 °C,-0.66 °C,0.03 °C,-0.56 °C,-1.19 °C,-1.61 °C,-0.51 °C
CN(Cc1ccccc1)c1ccc2cc(C(=O)O)c(=O)oc2c1,0.44 °C,2.11 °C,0.37 °C,0.11 °C,0 °C,0.54 °C,-1.09 °C,0.17 °C
CCCCCCCCCCCCC/C=C/[C@@H](O)[C@H](CO)NC(=O)CBr,0.2 °C,-6.16 °C,-4.16 °C,-9.74 °C,-9.26 °C,0.47 °C,-14.4 °C,-2.18 °C
CC(C)(F)C[C@H](N[C@@H](c1ccc(-c2ccc(S(C)(=O)=O)cc2)cc1)C(F)(F)F)C(=O)NC1(C#N)CC1,0.21 °C,-2.13 °C,-0.11 °C,-0.06 °C,0 °C,-1.51 °C,-0.27 °C,-1.8 °C
